Records with an inconclusive call do not appear. Active and inactive are the calls of the source. Unless noted, calls follow the shape of the dose curve; as a rule, active = well fitted curve in either direction with a large enough effect (not every such curve was filed as active); inconclusive = small, poorly fitted or top-dose-only effect, or another doubt; inactive = flat fitted curve, though single readings scatter.

The nature of assay [1]: AP1 Signaling Pathway (AID 357).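 Also: ME-180 reporter cells stimulated with EGF at its EC50 level; % is scaled to controls: 0 for no effect and ±100 for the full control effect.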 The following applies: ME-180 AP-1-bla reporter, EGF-induced, beta-lactamase ratio, 5 h; at 7.69 µM (top of the series) unless noted. Put shortly: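 In this screen, ME-180 cells in Opti-MEM with 0.5% dialyzed FBS received EC50 EGF and compound titrations for 5 h. AP-1 reporter beta-lactamase was detected via CCF4 ratio, giving AC50 for positive and negative modulators.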

For assay [2], the target named is Cytochrome P450 1A2 (Homo sapiens) (UniProt P05177). The assay can be described thus: p450-cyp1a2 (AID 410; calls by dose curve; also: potency is read from the fitted curve at half-maximal effect). Put shortly: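 20nM CYP1A2, 100uM Luciferin-ME (=Km), 100mM KPO4; cpd 10 min RT; +NADPH regen, 60 min RT; stop/detect 20 min; luminescence. Normalized to furafylline 57 uM = full inhibition.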
Assay [3] is described as follows: Stat Signaling Pathway (AID 446).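 Also: ME-180 cervical cancer cells given 40 pM IL-6 alongside compound; SIE-controlled beta-lactamase reporter measured as 460/530 nm FRET emission ratio; % is scaled to controls: 0 for no effect and ±100 for the full control effect.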 The settings on record: ME-180 SIE beta-lactamase reporter, IL-6 stimulated, 5 h; at 7.69 µM (top of the series) unless noted. In outline: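 FRET read-out (405 nm excitation, 460/530 nm emission) of a beta-lactamase reporter under a STAT-inducible element in ME-180 cervical carcinoma cells. Cells with compound receive 40 pM IL-6 for 5 h. Values are normalised to AC90 stimulation and AC90 JAK-inhibitor controls.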

Assay [4] deals with Glucocorticoid receptor (Homo sapiens) (UniProt P04150). The assay can be described thus: GR-GFP Redistribution (AID 450;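 active = compounds whose dose series gives a full or clear partial fitted curve of increased nuclear translocation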; also: potency is read from the fitted curve at half-maximal effect). The settings on record: U2OS GR-GFP nuclear translocation, laser cytometry, 2 h.
For assay [5] the target is unchanged. The assay can be described thus: GR-EFC Redistribution (AID 451; calls by dose curve; also: potency is read from the fitted curve at half-maximal effect). The following applies: CHO-K1 GR-EFC translocation, beta-gal luminescence, 2 h. Put shortly:
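Translocation of GR-ED fusion to nuclear EA restores b-gal, read by luminescence after 1 h room-temperature detection. Engineered CHO-K1 biosensor cells, 1,000/well, exposed 2 h at 37 C to titrations up to 46 uM final.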

Assay [6] addresses Mitogen-activated protein kinase 10 (Mus musculus) (UniProt Q61831). The assay can be described thus: JNK3 AlphaScreen Assay (AID 530).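 Also: kinase came from lysate of stimulated human HepG2 cells; signal reports phosphorylation of biotinylated GST-cJun 1-79 at Ser73 with 10 µM ATP; % is scaled to controls: 0 for no effect and ±100 for the full control effect.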 Put shortly: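 Kinase buffer: 20 mM Tris-HCl pH 7.6, 10 mM MgCl2, 1 mM DTT, 0.1 mM Na3VO4, 0.01% Tween-20; ATP 10 uM. Substrate biotin-GST-cJun(1-79), enzyme from activated HepG2 lysates. Detection by Ser73 phospho-antibody AlphaScreen.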
Background: Alpha assays give light when donor and acceptor beads are brought close together.

Assay [7] has as its target 3',5'-cyclic-AMP phosphodiesterase 4B (Homo sapiens) (UniProt Q07343). The assay can be described thus: qHTS Assay for Inhibitors of PDE-IV (AID 607; active = well fitted activation curve with a large enough effect in the main read-out, with a control signal flat, not every such curve was filed as active; also: % of control where 0% means no effect). Put shortly: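 Cell-based read-out of cAMP via a modified cyclic nucleotide-gated channel and membrane potential dye (535/590 nm) in HEK293 cells expressing PDE4 endogenously. Compounds tested up to 22.9 uM final; 100 uM RO 20-1724 reference.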
(In qHTS, concentration-response curves come from the screen itself.)

Assay [8] in a line: Confirmation and Secondary Assay for Modulators of Hemoglobin Beta Chain Splicing at IVS2 654 locus (AID 910; active = well fitted curve in the direction sought with a large enough effect; an effect the other way counts as inactive or inconclusive;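 also: HeLa cells stably carrying EGFP split by mutant beta-globin IVS2-654 intron; per-well total GFP intensity by laser scanning cytometry after 2-day treatment; % of control where 0% means no effect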). In outline:
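Readout: per-well total peak green fluorescence (488 nm ex, 500–520 nm em) from objects 5–250 µm, reflecting correct splicing of an EGFP-654 reporter. Compounds were applied for 2 days at 37 °C to overnight-plated HeLa EGFP-654 cells; controls were DMSO and 500 nM IVS2-654 PNA.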

The nature of assay [9]: qHTS Assay for Identification of Small Molecule Agonists for Hypoxia Response Element Signaling Pathway (AID 914; active = well fitted activation curve with a large enough effect in the signal ratio, with a control signal flat, not every such curve was filed as active; the % refers to the signal ratio; also: potency is read from the fitted curve at half-maximal effect; as to activation: % of control where 0% means no effect). The settings on record: ME-180 (cervical carcinoma) HRE-bla reporter, beta-lactamase ratio, CoCl2, 17 h; activation: stronger effect = higher value. Put shortly: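 AC50 values come from titration-series %Activity, taken as the 460/530nm ratio of CCF4 fluorescence (excitation 405nm). CellSensor HRE-bla ME-180 cells were treated 17 hours at 37 C with compound plus an EC50 level of CoCl2.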

Assay [10] can be described thus: Confirmation and Secondary Assay for Modulators of Hemoglobin Beta Chain Splicing at IVS2 705 locus (AID 930; active = well fitted curve in the direction sought with a large enough effect; an effect the other way counts as inactive or inconclusive;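 also: HeLa cells stably expressing the EGFP-705 splicing reporter; % of control where 0% means no effect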). Put shortly:
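Restored EGFP fluorescence after 2-day compound exposure reports splicing correction in IVS2-705 EGFP reporter HeLa cells; positive control was 500 nM splice-blocking PNA oligo. Signal measured as well total peak GFP intensity (488 nm excitation).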

The nature of assay [11]: qHTS Assay for Lipid Storage Modulators (AID 1519; calls by dose curve). The following applies: Drosophila S3 cells, BODIPY lipid droplet/cell ratio, laser cytometry, cells loaded with oleic acid; for activity change, negative = inhibition: at 57.5 µM (top of the series). Put shortly:
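Cells seeded at 5,000 per well were treated with compounds over a concentration series and loaded with oleic acid (400 uM, as added). Lipid droplet fluorescence (488 nm excitation, 500-530 nm channel) was read by laser-scanning cytometry and normalized to 20 uM Triacsin C.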

In assay [12] the target is Ubiquitin carboxyl-terminal hydrolase 1 (Homo sapiens) (UniProt O94782). The assay can be described thus: Inhibitors of USP1/UAF1: Pilot qHTS (AID 504865; active = well fitted curve in the direction sought with a large enough effect; an effect the other way counts as inactive or inconclusive; also: nearly all actives have a fitted effect of over 35% in size; also: potency is read from the fitted curve at half-maximal effect). Put shortly:
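In 50mM HEPES pH 7.8 containing 0.5mM EDTA, 1mM TCEP, 0.1 mg/ml BSA and 0.01% Tween-20, 1nM USP1/UAF1 is exposed to compound for 15 min, then Ub-Rho (150nM final) is added and fluorescence is read over time.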

Assay [13] can be described thus: Primary qHTS for small molecule stabilizers of the endoplasmic reticulum resident proteome: Secreted ER Calcium Modulated Protein (SERCaMP) assay (AID 1508630; active = well fitted curve in the direction sought with a large enough effect; an effect the other way counts as inactive or inconclusive; also: % is scaled to controls: 0 for no effect and ±100 for the full control effect). Put shortly: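 The SH-SY5Y reporter protocol was run at 3 concentrations up to 38.3 uM (primary) or 11 concentrations (follow-up): 16 h compound, 100 nM thapsigargin for 4 h, then extracellular luciferase luminescence.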

Assay [14] is described as follows: NFAT Signaling Pathway (AID 444). The following applies: Jurkat NFAT-bla M1, carbachol, beta-lactamase ratio, 5 h; at 7.69 µM (top of the series) unless noted. In outline:
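Read-out: CCF4 FRET ratio (460 nm/530 nm) after 1 h RT dye loading, used for %activity and AC50 from titration series. Cells: Jurkat NFAT-β-lactamase/M1 line, treated with compound plus 1 uM carbachol for 5 h, 37 °C.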

Assay [15] concerns the target Dual specificity protein kinase CLK4 (Homo sapiens) (UniProt Q9HAZ1). The assay can be described thus: qHTS Assay for Inhibitors of CDC-like Kinase 4 (Kinase-Glo Assay) (AID 1770; active = well fitted curve in the direction sought with a large enough effect; an effect the other way counts as inactive or inconclusive; also: % is scaled to controls: 0 for no effect and ±100 for the full control effect; nearly all actives have a fitted effect of over 65% in size). In outline:
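Substrate mix (RS peptide 100 uM, ATP 1 uM) dispensed, compound pinned in, then Clk4 added to 25 nM final. Incubated 4.5 h at RT; Kinase-Glo reagent added, luminescence read after 5 min.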

Assay [16] has the same target. The assay can be described thus: qHTS Assay for Inhibitors of CDC-like Kinase 4 (ADP-Glo Assay) (AID 1771; active = well fitted curve in the direction sought with a large enough effect; an effect the other way counts as inactive or inconclusive; also: % is scaled to controls: 0 for no effect and ±100 for the full control effect; nearly all actives have a fitted effect of over 70% in size). In outline: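 25 nM Clk4, 100 uM RS peptide, 1 uM ATP (final); 2 mM MgCl2, 0.5 mM EGTA, 2.5 mM DTT, 0.01% Triton X-100; 1 hr RT. ADP-Glo readout: ATP depletion 45 min, conversion/luciferase 30 min, luminescence.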
Assay [17] has the same target. The assay can be described thus: qHTS Assay for Inhibitors of CDC-like Kinase 4 (ADP-FP Assay) (AID 1795; active = well fitted curve in the direction sought with a large enough effect; an effect the other way counts as inactive or inconclusive;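 also: recombinant human CLK4 phosphorylating RS repeat peptide at 1 µM ATP; % is scaled to controls: 0 for no effect and ±100 for the full control effect; nearly all actives have a fitted effect of over 60% in size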). In outline:
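Clk4 6.25 nM; RS peptide 100 uM; ATP 1 uM; 25 mM Tris pH 7.5, 10 mM MgCl2; 1 h reaction. ADP detected via antibody/orange tracer FP displacement; TG003 positive control.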

In assay [18] the target is Lysosomal acid glucosylceramidase (Homo sapiens) (UniProt P04062). The assay can be described thus: Glucocerebrosidase-p2 (AID 348; in the data active = potency below about 10 µM; also: potency is read from the fitted curve at half-maximal effect). The following applies: purified GBA, blue fluorogenic substrate, 40 min. Put shortly:
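Normal human glucocerebrosidase (0.2 nM) with blue fluorogenic substrate (80 uM final) in citrate/phosphate pH 5.9 with 10mM sodium taurocholate, 0.01% tween-20; 40 min RT, NaOH/glycine stop; fluorescence Ex 365/Em 440; AC50 from a titration from 0.6 nM upwards.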

Assay [19] deals with Cytochrome P450 3A4 (Homo sapiens) (UniProt P08684). The assay can be described thus: qHTS Assay for Activators of Cytochrome P450 3A4 (AID 885; active = well fitted curve in the direction sought with a large enough effect; an effect the other way counts as inactive or inconclusive; also: nearly all actives have a fitted effect of over 65% in size). Put shortly:
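Luminescent readout of luciferin formed from 25 uM Luciferin-PPXE (KM level) by 20 nM CYP3A4 in 200 mM KPO4, with 60 min NADPH-driven reaction at room temperature after 10 min compound exposure. Ketoconazole (57 uM) defined 100% inhibition.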

[20] abbreviates: measured here: cell count channel max response.
Setting [21] is: measured here: lipid channel max response.

Sequence of Ubiquitin carboxyl-terminal hydrolase 1 (Homo sapiens) (O94782 whole entry, looked up): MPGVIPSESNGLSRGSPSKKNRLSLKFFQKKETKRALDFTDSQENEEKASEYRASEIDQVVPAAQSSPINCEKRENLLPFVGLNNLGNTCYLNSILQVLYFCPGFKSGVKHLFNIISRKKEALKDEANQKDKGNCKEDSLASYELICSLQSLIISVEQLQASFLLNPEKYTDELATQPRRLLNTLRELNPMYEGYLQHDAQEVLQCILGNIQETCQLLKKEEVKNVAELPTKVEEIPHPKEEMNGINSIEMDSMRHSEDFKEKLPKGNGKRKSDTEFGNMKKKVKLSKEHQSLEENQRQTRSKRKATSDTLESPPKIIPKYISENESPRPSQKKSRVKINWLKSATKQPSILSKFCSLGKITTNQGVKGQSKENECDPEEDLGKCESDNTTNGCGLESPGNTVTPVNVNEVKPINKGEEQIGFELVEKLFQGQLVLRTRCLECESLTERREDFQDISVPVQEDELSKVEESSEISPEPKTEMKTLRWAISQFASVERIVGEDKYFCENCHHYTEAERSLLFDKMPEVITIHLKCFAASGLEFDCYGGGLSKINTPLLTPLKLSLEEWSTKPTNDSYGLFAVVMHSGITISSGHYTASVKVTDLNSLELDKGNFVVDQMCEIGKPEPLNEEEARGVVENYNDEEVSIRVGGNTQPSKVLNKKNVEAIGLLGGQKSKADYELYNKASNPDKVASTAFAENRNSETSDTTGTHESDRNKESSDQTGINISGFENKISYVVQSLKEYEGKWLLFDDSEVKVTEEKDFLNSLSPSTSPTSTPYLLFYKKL
Sequence of Glucocorticoid receptor (Homo sapiens) (P04150 whole entry, looked up): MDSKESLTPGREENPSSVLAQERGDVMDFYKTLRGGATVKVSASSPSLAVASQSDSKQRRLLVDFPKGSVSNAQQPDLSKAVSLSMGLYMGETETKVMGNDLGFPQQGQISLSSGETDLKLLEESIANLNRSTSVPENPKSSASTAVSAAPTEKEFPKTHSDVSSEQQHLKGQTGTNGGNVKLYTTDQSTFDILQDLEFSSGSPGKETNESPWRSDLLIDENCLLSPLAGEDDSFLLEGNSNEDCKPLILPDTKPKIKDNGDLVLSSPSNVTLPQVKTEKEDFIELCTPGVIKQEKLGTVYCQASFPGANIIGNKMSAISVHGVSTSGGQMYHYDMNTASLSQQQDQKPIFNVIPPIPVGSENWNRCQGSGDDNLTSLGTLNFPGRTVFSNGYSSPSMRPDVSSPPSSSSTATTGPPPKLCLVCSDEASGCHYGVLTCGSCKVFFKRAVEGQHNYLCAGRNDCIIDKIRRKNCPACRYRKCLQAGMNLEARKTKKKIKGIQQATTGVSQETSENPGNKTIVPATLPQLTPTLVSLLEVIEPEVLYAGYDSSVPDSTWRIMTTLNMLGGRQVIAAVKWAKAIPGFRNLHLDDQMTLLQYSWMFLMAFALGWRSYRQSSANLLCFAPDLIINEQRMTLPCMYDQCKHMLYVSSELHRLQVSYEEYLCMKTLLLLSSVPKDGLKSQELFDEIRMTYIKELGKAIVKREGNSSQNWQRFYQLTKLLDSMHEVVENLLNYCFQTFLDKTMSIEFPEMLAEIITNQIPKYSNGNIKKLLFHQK
Sequence of 3',5'-cyclic-AMP phosphodiesterase 4B (Homo sapiens) (Q07343 whole entry, looked up): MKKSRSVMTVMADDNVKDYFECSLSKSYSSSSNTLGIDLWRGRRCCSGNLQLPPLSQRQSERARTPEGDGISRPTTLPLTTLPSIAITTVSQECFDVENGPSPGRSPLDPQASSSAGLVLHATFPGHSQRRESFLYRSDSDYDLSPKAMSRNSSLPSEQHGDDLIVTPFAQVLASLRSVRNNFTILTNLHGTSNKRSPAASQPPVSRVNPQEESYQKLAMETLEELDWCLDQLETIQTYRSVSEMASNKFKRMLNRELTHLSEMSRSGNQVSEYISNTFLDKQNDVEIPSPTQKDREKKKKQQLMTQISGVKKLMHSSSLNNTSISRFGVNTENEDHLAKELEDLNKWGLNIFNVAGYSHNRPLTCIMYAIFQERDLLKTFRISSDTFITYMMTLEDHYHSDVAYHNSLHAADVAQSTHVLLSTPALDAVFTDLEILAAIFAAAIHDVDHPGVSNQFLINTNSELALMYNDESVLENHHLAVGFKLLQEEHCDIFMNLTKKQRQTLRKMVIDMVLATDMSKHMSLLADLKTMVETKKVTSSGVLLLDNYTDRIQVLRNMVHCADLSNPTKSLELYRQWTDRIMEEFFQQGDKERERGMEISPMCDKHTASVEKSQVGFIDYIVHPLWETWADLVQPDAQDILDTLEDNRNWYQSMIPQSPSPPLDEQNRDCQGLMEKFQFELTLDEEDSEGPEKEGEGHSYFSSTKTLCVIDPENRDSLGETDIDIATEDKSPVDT
Sequence of Dual specificity protein kinase CLK4 (Homo sapiens) (Q9HAZ1 whole entry, looked up): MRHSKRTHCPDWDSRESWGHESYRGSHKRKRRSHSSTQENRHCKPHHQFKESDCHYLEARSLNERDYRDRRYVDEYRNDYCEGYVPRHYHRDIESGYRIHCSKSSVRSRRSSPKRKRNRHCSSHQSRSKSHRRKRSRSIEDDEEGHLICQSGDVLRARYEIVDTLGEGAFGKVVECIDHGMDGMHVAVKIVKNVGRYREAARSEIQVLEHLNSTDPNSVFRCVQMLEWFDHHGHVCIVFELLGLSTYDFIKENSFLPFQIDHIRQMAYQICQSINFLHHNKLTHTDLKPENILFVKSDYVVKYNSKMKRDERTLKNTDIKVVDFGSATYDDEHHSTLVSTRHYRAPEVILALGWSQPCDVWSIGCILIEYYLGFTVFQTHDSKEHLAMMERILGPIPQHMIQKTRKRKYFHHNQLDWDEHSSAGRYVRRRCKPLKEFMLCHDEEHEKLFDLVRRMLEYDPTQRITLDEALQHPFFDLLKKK
Sequence of Cytochrome P450 1A2 (Homo sapiens) (P05177 whole entry, looked up): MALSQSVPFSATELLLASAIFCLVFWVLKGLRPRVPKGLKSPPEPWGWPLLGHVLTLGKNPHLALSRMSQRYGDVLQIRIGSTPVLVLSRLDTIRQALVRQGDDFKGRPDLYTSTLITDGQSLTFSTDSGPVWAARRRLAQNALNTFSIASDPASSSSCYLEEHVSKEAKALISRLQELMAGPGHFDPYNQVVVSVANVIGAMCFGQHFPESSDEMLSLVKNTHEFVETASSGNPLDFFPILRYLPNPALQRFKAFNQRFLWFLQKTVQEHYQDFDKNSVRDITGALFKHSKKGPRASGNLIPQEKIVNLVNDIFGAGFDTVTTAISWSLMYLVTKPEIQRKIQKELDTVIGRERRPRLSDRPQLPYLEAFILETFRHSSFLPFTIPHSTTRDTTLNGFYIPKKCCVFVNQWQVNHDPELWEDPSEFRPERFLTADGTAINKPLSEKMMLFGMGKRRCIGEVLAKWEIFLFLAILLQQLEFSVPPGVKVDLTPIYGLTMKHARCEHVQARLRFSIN
Sequence of Lysosomal acid glucosylceramidase (Homo sapiens) (P04062 whole entry, looked up): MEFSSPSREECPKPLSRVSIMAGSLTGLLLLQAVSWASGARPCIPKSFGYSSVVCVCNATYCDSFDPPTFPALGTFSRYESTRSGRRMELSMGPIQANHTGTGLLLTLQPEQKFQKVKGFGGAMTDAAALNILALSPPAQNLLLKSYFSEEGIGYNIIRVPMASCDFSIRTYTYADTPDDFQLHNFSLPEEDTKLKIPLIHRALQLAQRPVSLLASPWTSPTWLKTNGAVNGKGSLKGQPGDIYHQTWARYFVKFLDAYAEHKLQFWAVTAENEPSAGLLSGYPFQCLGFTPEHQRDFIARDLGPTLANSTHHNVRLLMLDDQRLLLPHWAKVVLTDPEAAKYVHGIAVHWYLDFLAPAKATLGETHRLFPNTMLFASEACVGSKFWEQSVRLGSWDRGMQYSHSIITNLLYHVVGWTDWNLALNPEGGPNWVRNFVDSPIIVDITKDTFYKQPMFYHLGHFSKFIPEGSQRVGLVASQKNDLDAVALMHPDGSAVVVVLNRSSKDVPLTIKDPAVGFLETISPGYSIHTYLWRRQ
Sequence of Cytochrome P450 3A4 (Homo sapiens) (P08684 whole entry, looked up): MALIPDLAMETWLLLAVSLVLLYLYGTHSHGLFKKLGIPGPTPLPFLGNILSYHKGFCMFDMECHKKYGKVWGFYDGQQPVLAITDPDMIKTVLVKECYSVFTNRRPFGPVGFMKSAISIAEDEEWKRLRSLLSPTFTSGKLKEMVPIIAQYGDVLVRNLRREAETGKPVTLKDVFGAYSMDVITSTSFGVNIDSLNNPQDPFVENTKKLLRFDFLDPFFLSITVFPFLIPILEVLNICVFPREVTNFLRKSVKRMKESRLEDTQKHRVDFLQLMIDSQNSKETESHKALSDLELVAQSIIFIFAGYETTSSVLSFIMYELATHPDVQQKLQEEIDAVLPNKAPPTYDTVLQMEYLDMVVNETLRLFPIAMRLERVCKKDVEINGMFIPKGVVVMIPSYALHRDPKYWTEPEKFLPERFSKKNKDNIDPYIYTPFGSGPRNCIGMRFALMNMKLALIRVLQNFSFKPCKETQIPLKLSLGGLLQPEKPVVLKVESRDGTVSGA

In the case of `Cc1noc(C)c1-c1cc(N(C)C)ncn1`, the activity change, negative = inhibition was 10% (inactive) in assay [1] and 8.35% (inactive) in assay [11]. Also, the Potency in [2] was 3.16 µM (active); in assay [4], > 46 µM (inactive); in [5], > 46 µM (inactive). The activity, negative = inhibition in assay [3] is 16% (inactive). The result in assay [6], in assay [8] and in assay [10] was inactive. Besides, the Potency entry in assay [7], in [12] and in assay [13] was “inactive” in each case. In addition, the activation in assay [9] is 0.655% (inactive). Moreover, the max response is 3.97% in assay [11] (setting [20]) and 11.9% in assay [11] (setting [21]).

For the compound `CC(C)NC(=O)N1CC[C@@]2(CCCN(S(C)(=O)=O)C2)C1`, the activity change, negative = inhibition in [1] is -5.61% (inactive); in assay [14], 0.961% (inactive); in assay [11] it was 0.109% (inactive). Besides, the Potency entry in assay [2] and in assay [13] was “inactive” each time. Moreover, the activity, negative = inhibition in assay [3] is -2.56% (inactive). Also, the Potency in assay [5] is > 46 µM (inactive). For the same compound, the outcome in assay [6] was inactive. The max response is 4.25% in assay [11] (setting [20]) and 3.89% in assay [11] (setting [21]).

In the case of `Clc1ccccc1-c1nccc(NCc2cccs2)n1`, the results for the activity change, negative = inhibition in assay [1] and in assay [14] were 15.2% (inactive) and 0.38% (inactive), respectively. Also, the activity, negative = inhibition in [3] was 1.89% (inactive). Further, the Potency was > 46 µM (inactive) in [4], > 46 µM (inactive) in assay [5] and 28.2 µM (active) in [12]. Besides, the call in [6] was inactive. The Potency entry in [15], in [16], in [17] and in assay [13] was “inactive” in each case.

`CC(C)NC(=O)N1CCC2(CC1)CCN(C(=O)c1csnn1)CC2`: the values for the activity change, negative = inhibition in assay [1], in assay [14] and in [11] were -2.2% (inactive), 6.85% (inactive) and 1.46% (inactive), respectively. In addition, the Potency result in assay [2], in assay [7] and in [13] was “inactive” throughout. In assay [3], the activity, negative = inhibition was -6.49% (inactive). Moreover, the Potency in [5] was > 46 µM (inactive). In addition, the compound was classed as inactive in assay [6]. In addition, the max response is -0.0052% in [11] (setting [20]) and 5.7% in assay [11] (setting [21]).

As for `CN1CCN(c2ncc3nc(-c4cccs4)c(=O)n(CCC#N)c3n2)CC1`, the Potency in [18] is > 11.4 µM (inactive); in [2], 15.8 µM (active); in assay [4], > 9.22 µM (inactive); in assay [5], > 46 µM (inactive); in assay [9] it was 3.16 µM (active). For the same compound, the outcome in [6] was inactive. Moreover, the Potency entry in assay [7], in [19], in assay [17], in assay [12] and in assay [13] was “inactive” in each case.

As to `COc1ccccc1CN1CC[C@@]2(CCCN(C(C)=O)C2)C1`, the values for the activity change, negative = inhibition in assay [1], in [14] and in assay [11] were -19% (inactive), 19.3% (inactive) and 0.807% (inactive), respectively. The Potency result in [2], in assay [7] and in assay [13] was “inactive” each time. In addition, the activity, negative = inhibition in [3] was 1.39% (inactive). The Potency in [5] is > 46 µM (inactive). Moreover, the call in assay [6] was inactive. The max response in assay [11] (setting [20]) was -2.53%; in assay [11] (setting [21]), -1%.

Consider `O=c1c(-c2cccs2)nc2cnc(N3CCOCC3)nc2n1Cc1ccc(F)cc1`, for which the Potency in assay [18] is > 11.4 µM (inactive); in [2], 20 µM (active); in [4], > 9.22 µM (inactive); in assay [5], > 46 µM (inactive). The activity change, negative = inhibition in [1] was 27.4% (inactive); in [14] it was 27.2% (inactive). The compound was called inactive in [6]. In addition, the Potency result in assay [7], in assay [19], in assay [15], in assay [16], in [17] and in assay [12] was “inactive” in each case. The Potency result in [13] is “inactive”.

The values are drawn from PubChem BioAssay (NCATS).
